Screening results: PubChem BioAssay, National Center for Advancing Translational Sciences (NCATS)
An excerpt weighted towards active compounds, which were near 9.2% of everything screened.
NPC1 promoter act = activators of NPC1 promoter. Huh7 NPC1 promoter luciferase reporter, 24 h. 2.4% of 320,000 active. AID 485313. Potency, µM (titrated, usually from 9.22 µM), hits mostly activators; note: nearly all actives have a fitted effect of over 60% in size
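Luminescence from an NPC1 promoter-driven luciferase reporter in stably transfected Huh7 cells was measured after 24 h compound treatment at 37 °C, followed by 10 min ambient incubation with luciferase detection reagent.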
FLuc counter = firefly luciferase modulation, counter-screen for miR-21 project. purified FLuc, Km substrates, luminescence inhibition. AID 588342. 6.9% of 360,000 active. Potency, µM (highest dose often 57.5 µM), actives largely listed as inhibitors; note: nearly all actives have a fitted effect of over 55% in size
Target sequence (P08659 whole entry, looked up): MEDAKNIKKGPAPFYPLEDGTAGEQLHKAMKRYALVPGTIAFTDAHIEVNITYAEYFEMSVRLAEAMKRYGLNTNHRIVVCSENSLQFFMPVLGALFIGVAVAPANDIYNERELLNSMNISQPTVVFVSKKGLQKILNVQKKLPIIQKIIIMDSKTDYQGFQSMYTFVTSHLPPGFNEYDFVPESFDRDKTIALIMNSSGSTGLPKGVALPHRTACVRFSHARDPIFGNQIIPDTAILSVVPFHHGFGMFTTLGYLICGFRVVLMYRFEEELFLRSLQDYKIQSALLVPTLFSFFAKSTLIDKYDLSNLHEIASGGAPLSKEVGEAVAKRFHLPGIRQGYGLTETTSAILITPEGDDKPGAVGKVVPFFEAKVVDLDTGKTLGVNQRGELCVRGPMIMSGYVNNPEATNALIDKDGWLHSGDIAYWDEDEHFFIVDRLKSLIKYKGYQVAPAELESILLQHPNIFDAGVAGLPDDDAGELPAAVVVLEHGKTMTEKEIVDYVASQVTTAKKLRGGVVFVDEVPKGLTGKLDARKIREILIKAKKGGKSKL
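Purified P. pyralis luciferase (10nM final) with 10uM D-luciferin and 10uM ATP (Km levels) in 50mM Tris acetate pH 7.5, 10mM Mg acetate, 0.01% Tween-20, 0.05% BSA; qHTS 6-point titration, ~60 µM downward; luminescence read.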
Rab9 promoter act = Rab9 promoter activation. Potency, µM (titrated, usually from 9.22 µM), most hits filed as activators. 2.8% of 320,000 active. Huh7 Rab9 promoter-luciferase reporter, luminescence, 24 h. AID 485297; note: nearly all actives have a fitted effect of over 60% in size
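Stable Rab9-luc Huh7, 1500 cells/well, 2 h settle; cmpd in DMSO, 24 h, 37 °C/5% CO2; luciferase reagent 10 min RT; luminescence.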
SMN2 splice enh = enhancers of SMN2 splice variant expression; 2.8% of 210,000 active; Potency, µM (top dose mostly 46.1 µM), usual class: activators; HEK293 SMN2-luciferase splicing reporter, luminescence, 30-36 h; note: nearly all actives have a fitted effect of over 55% in size
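qHTS luciferase splicing reporter: luminescence rises when SMN2 exon 7 is included in transfected HEK293 cells. Compound exposure lasted 30-36 h at 37C, with 4.5 mM final sodium butyrate as control, followed by a ONE-Glo read.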
ELG1 genotoxic = induces genotoxicity in HEK293T cells with luciferase-tagged ELG1. Potency, µM (series often up to 46 µM), most hits filed as activators. 1.3% of 330,000 active. AID 504466. HEK293T ELG1-luciferase reporter, luminescence, 16 h; note: nearly all actives have a fitted effect of over 60% in size
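DMSO vehicle served as control against compound-treated ELG1-luciferase HEK293T cells; exposure lasted 16 hr at 37 °C and 5% CO2, followed by ONE-Glo luminescence detection after 30 min.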
ELG1 repair inh = inhibitors of ELG1-dependent DNA repair in HEK293T cells | AID 504467 | Potency, µM (series often up to 46.1 µM), usual class: inhibitors | 2.3% of 330,000 active | HEK293T ELG1-luciferase reporter, luminescence, 16 h; DNA damage induced by 5-fluorouridine; note: nearly all actives have a fitted effect of over 55% in size
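In this reporter screen, reduction of luminescence relative to DMSO vehicle indicated activity. Compounds and 5-fluorouridine were added together to 2,000 cells per well, incubated for 16 hr at 37 °C, then developed with ONE-Glo.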
A number is an active result; n = inactive; u = inconclusive; x = no result shown; [ ] = remark or other dose. Calls come from the whole dose curve; as a rule, active = well fitted curve in the direction sought with a large enough effect; inconclusive = small, poorly fitted or top-dose-only effect, or another doubt; inactive = no such curve, though single readings can be large; an effect the other way counts as inactive or inconclusive.

SMILES | NPC1 promoter act | FLuc counter | Rab9 promoter act | SMN2 splice enh | ELG1 genotoxic | ELG1 repair inh
Clc1ccc(/C=N/Nc2nnc(-c3ncc[nH]3)c3ccccc23)cc1 | 4.47µM | 0.849µM | 2.82µM | u | n | n
CC(C)(C)n1cnc2cc(NCc3ccc(Br)cc3)ccc21 | 3.5µM | 6.7µM | 2µM | x | u | u
Cc1ccc(OCC(=O)NC2CCCC(C)C2C)c([N+](=O)[O-])n1 (stereo not drawn) | n | n | n | x | n | u
Clc1nc2ccccc2cc1-c1nnn(-c2ccccc2)n1 | 3.2µM | 2.4µM | 1.6µM | x | 16µM | u
Cc1ccc(C)c(COC(=O)c2cccc(S(=O)(=O)N3CCCC3)c2)c1 | n | n | n | x | n | n
COc1ccc(Br)cc1/C=N/n1c(COc2ccccc2)n[nH]c1=S | n | n | n | x | n | n
CCOc1ccc(C(=O)Nc2cc(NC(=O)c3ccc(OCC)c(Cl)c3)cc(C(=O)O)c2)cc1Cl | n | n | n | n | n | n
Fc1ccc(Nc2c(-c3c[nH]c4ccccc34)nc3ccccn23)cc1 | x | n | x | u | x | x
CC(C)c1ccc(NC(=O)C(=O)c2cn(CC(=O)N3CCCCC3)c3ccccc23)cc1 | n | u | n | n | n | u
CCOC(=O)C1CCCN(C(=O)c2cccc(NC(=O)c3nsc4ccccc34)c2)C1 (stereo not drawn) | x | 9.5µM | x | x | x | x
Cc1ccc(OCc2cc(C(=O)N(CCO)Cc3cccs3)no2)cc1C | 4µM | 27µM | 3.5µM | x | u | u
O=C(O)CCC(O)=C1S(=O)(=O)OCCOS1(=O)=O | x | x | x | n[9.22 µM] | x | x
CCn1c(=O)cc(SCC(=O)N2CCN(C(=O)c3ccco3)CC2)c2ccccc21 | n | n | n | u | u | u
N[C@H](Cc1ccc(O)c(O)c1)C(=O)O | x | x | x | n | x | x
COc1ccc(C(=O)n2c(N)nc3ccccc32)cc1OC | 2.82µM | 19µM | 2.51µM | x | u | u
CCOC(=O)C1C(=O)CC(C)(O)C(C(=O)OCC)C1c1ccc(C)s1 (stereo not drawn) | 4.5µM | n[2.3 µM] | u | n | n | u
CSc1ccc(-c2ccco2)nn1 | u | u | 3.2µM | x | u | u
Brc1ccc(-c2ncc(-c3ccccc3)cn2)cc1 | 0.5µM | 0.43µM | 0.71µM | 7.9µM | 0.82µM | u
O=C(CCN1C(=O)/C(=C/c2cccs2)SC1=S)Nc1ccc(C(=O)O)cc1 | n | u | n | x | n | n
CCOC(=O)CC(=O)CSc1ncnc2c1nnn2-c1ccc(F)cc1 | n | u | n | n | n | n
COC(=O)c1ccccc1C(=O)N1CCCC(CCC(=O)NCc2ccc(F)c(F)c2)C1 (stereo not drawn) | n | 13.5µM | u | x | u | u
Nc1ccc2c(c1)COC2=O | n | 16.9µM | n | n | n | u
C[C@H](NC(=O)[C@@H]1Cc2ccccc2CN1)C(=O)Nc1ccc2c(c1)OCO2 | n | n | n | x | n | n
CCCc1nn(-c2ccccc2)c2c1C(c1cccs1)C(C#N)=C(N)O2 (stereo not drawn) | n | n | n | n | n | u
Cc1ccc2nc3ccc(N4CCCCCCC4)nn3c(=O)c2c1 | u | 5.4µM | u | u | n | u
SMILES | NPC1 promoter act | FLuc counter | Rab9 promoter act | SMN2 splice enh | ELG1 genotoxic | ELG1 repair inh
Cc1nnc(N/N=C/c2cccc(C(F)(F)F)c2)n1N | n | n | n | x | n | n
c1ccc(-n2ncc3c(NC4CCCC4)ncnc32)cc1 | x | 4.78µM | x | x | x | x
CCC(C)c1ccc(NC(=O)c2[nH]c(C)c(C(C)=O)c2C)cc1 (stereo not drawn) | n | 19µM | n | x | n | u
CC(C)(C)C(=O)N1CCN(c2nc3ccccc3s2)CC1 | 2.5µM | 15µM | u | x | n[9.26 µM] | u
O=C(c1cccs1)N1CCN(C23CC4CC(CC(C4)C2)C3)CC1 | n | n | n | x | n | n
O=C(Cn1nc2c(cc1=O)CCCC2)NCc1ccccc1Cl | x | n | x | x | x | x
O=C(C1=C[C@@H](c2ccc(Br)cc2)C[C@@H](OCc2ccc(CO)cc2)O1)N1CCN(Cc2ccc3c(c2)OCO3)CC1 | n | n | n | x | n | u
O=S(=O)(c1ccccc1)N1CCC(O)(CSc2ccccc2)CC1 | n | n | n | n | n | 8.2µM
O=C1C2C3C=CC(CC3)C2C(=O)N1c1ccc(Cl)cc1Cl (stereo not drawn) | n | 15µM | n | x | n | n
Cc1ccc(Cl)cc1Nc1nn2c(=O)c3ccc(C(=O)NC(C)c4ccccc4)cc3nc2s1 (stereo not drawn) | x | n | x | x | x | x
O=C(O)CCC(=O)Nc1cccc(-c2nnc(-c3ccccc3)o2)c1 | n | 21µM | n | x | n | n
CCCc1cc(C(=O)NC2CCCCC2)no1 | 4µM | u | u | 14µM | 16µM | u
CC1(C)C2CCC1(CS(=O)(=O)NCc1ccc(Cl)cc1Cl)C(=O)C2 (stereo not drawn) | n | n | n | x | n | n
COc1cc(OC)cc(C(=O)NNc2nc3cc4c(cc3s2)OCO4)c1 | n | n | n | n | n | n
Cc1ccc(OCCn2nnc3ccccc32)cc1C | 2.5µM | 21µM | 2.5µM | x | u | u
COc1ccc(-c2ccc(-c3nc4c(c(=O)[nH]c(=O)n4Cc4ccccc4)n3C)o2)c([N+](=O)[O-])c1 | n | n | n | x | n | 5.8µM
COc1ccc(-c2nc3sc(CCNC(=O)c4cccc(C(F)(F)F)c4)c(C)n3n2)cc1 | x | 6.7µM | x | x | x | x
Cc1cccc(-c2nc3scc(CCNS(=O)(=O)c4ccc(F)c(C(F)(F)F)c4)n3n2)c1 | x | n | x | x | x | x
O=C(Nc1nnc(-c2ccc3c(c2)CCCC3)o1)c1c(F)cccc1F | n | 15µM | n | n | n | u
CN(C)c1ccc(-c2nc(N3CCNCC3)c3ccccc3n2)cc1 | x | x | x | 11.2µM | x | x
COc1cccc(NC(=O)COc2ccc3c(c2)CCC3)c1 | n | 15.1µM | n | n | n | u
COc1ccc(NS(=O)(=O)c2ccc3[nH]c(=O)ccc3c2)cc1OC | x | n | x | x | x | x
COCC(C)Nc1ncnc2c1cnn2-c1ccc(Cl)cc1 (stereo not drawn) | 0.71µM | 2.4µM | 0.5µM | x | x | x
CCCc1cc(C(=O)Nc2ccc(F)c(Cl)c2)no1 | n | 5.36µM | n | x | u | n
COc1ccc(-n2ncc(C(=O)N3CCN(c4ccc(F)cc4)CC3)c2C)cc1 | n | n | n | x | n | 20.6µM
SMILES | NPC1 promoter act | FLuc counter | Rab9 promoter act | SMN2 splice enh | ELG1 genotoxic | ELG1 repair inh
Cc1cc(/C=C(\C#N)C(=O)NCc2cccs2)c(C)n1-c1ccccc1F | 3.5µM | 2.1µM | 3.5µM | n | u | u
CCOc1ccc(C2=NC(c3ccncc3)=Nc3ccc(C)cc3N2)cc1OCC | x | n | x | n | x | x
COc1cc(/C=C2\SC(N3CCC(C)CC3)=NC2=O)ccc1O | n | 10.7µM | n | x | 18.3µM | u
CCCC(=O)Nc1ccc(NC(=O)c2ccccn2)cn1 | 2.2µM | 13µM | 2.8µM | x | u | u
CCCCN1CC(c2nc3ccccc3n2CCCCOc2ccc(C)c(C)c2)CC1=O (stereo not drawn) | x | n | x | x | x | x
CC(=O)c1sc(NC(=O)c2cnc(Cl)c(Cl)c2)nc1C | n | u | n | x | u | u
COc1ccc(NC(=O)Nc2cccc3c2O[C@H](CN(C)S(=O)(=O)c2ccc(OC)cc2)[C@@H](C)CN([C@H](C)CO)C3=O)cc1 | x | x | x | x | n | 20.6µM
